Measurements reported in PubChem BioAssay AID651602 (The Scripps Research Institute Molecular Screening Center, 2012).
About 950 (0.26%) of roughly 360,000 compounds were called active. Only a selection was taken, and actives are over-represented in it overall. A number with no mark means an inactive call. Rule as the data show it: active = inhibition above about 11%; inactive = the rest.

assay: reduced absorbance of E. coli cultures with phage – HTS, RecBCD inhibitor project, primary screen (AID 651602); details: growth absorbance, at 11.9 µM, stronger effect = higher value

Compared with `CC(C)C[C@H](NC(=O)CC1CCCC1)C(=O)N1CCC[C@H]1C(=O)NCc1ccccc1`, `O=C(NCc1ccccc1)[C@@H]1CCCN1C(=O)[C@H]1CCCN1C(=O)c1cccc(Cl)c1` is higher in inhibition: -1.58% for the first, 1.16% for the second.

First: NC1=NC(=O)C(Cc2cccc(Cl)c2)S1 (stereo unspecified)
Second: O=C1NC(=Nc2ccc(Cl)cc2)SC1Cc1cccc(Cl)c1Cl (stereo unspecified)
The inhibition of the first is lower: 2.84% for the first, 3.76% for the second.

Compared with `Nc1nc2c(ncn2[C@@H]2O[C@H](C(=O)N[C@H](Cc3ccccc3)C(=O)NCC3CCCCC3)[C@@H](O)[C@H]2O)c(=O)[nH]1`, `Nc1ncnc2c1ncn2[C@@H]1O[C@H](C(=O)N[C@@H](CCc2ccccc2)C(=O)N2CCCN(Cc3cccs3)CC2)[C@@H](O)[C@H]1O` is higher in inhibition: 0.31% for the first, 2.53% for the second.

Going from `CCCCCCCCN1C(=O)[C@@H](CC(=O)NCc2ccc(C)o2)C[C@@]2(C(=O)OC)C1=C[C@H](C(C)(C)C)O[C@@H]2C` to `CCCCCCCCN1C(=O)[C@@H](CC(=O)NCc2ccccc2)C[C@@]2(C(=O)OC)C1=C[C@H](C(C)(C)C)O[C@@H]2C`, the inhibition falls from 4.26% to 1.01%.

First: NC(=O)NCCCC(=O)O
Second: COc1cccc(CNC(=O)c2nnn(CC(=O)Nc3cc(Cl)ccc3C)c2N)c1
The inhibition of the first is higher: 3.55% for the first, -1.55% for the second.

Compared with `CCCCCCCCN1C(=O)[C@@H](CC(=O)N2CCN(C(=O)OCC)CC2)C[C@@]2(C(=O)OC)C1=C[C@H](C1CCCC1)O[C@@H]2C`, `COC(=O)[C@]12C[C@H](CC(=O)NCc3ccc(C)o3)C(=O)N(CCC3=CCCCC3)C1=C[C@H](C(C)(C)C)O[C@@H]2C` is higher in inhibition: 0.85% for the first, 1.32% for the second.

Going from `CCOc1ccccc1C(=O)N1CCC[C@@H]1C(=O)N1CCC[C@H]1C(=O)NCc1ccccc1` to `O=C(NCc1ccccc1)[C@H]1CCCN1C(=O)[C@@H]1CCCN1C(=O)c1ccc(Cl)cc1Cl`, the inhibition falls from 2.4% to 1.72%.

First: COc1ccc2[nH]c(C)c(CCN(Cc3cccs3)C(=S)Nc3ccccc3OC)c2c1
Second: COCCNC(=S)N(CCc1c(C)[nH]c2ccc(C)cc12)Cc1cccnc1
The inhibition of the first is lower: 1.75% for the first, 2.3% for the second.

Compared with `CC(C)[C@H]1COCCS(=O)(=O)N1Cc1ccccc1-c1cccc2c1sc1ccccc12`, `CC(=O)C1=C(C)N(Cc2ccccc2)C(=S)NC1c1cccc(Br)c1` (stereo unspecified) is higher in inhibition: 2.16% for the first, 2.19% for the second.

First: N#Cc1cccc(C(=O)NCC2CCN(C(=O)C(=O)c3cc4ccccc4o3)CC2)c1
Second: CC(=O)c1ccc(S(=O)(=O)NCC2CCN(C(=O)C(=O)c3cccs3)CC2)cc1
The inhibition of the first is lower: 1.78% for the first, 2.71% for the second.

Going from `CN1C(=O)C2CC(O)C(SC3CC4C(=O)N(C)C(=O)C4CC3O)CC2C1=O` (stereo unspecified) to `CN1CCCCC(NC(=O)C(C)(C)C)C1=O` (stereo unspecified), the inhibition falls from 5.11% to 2.65%.

Compared with `CCCCNc1cccc2c1S(=O)(=O)N[C@@H](C)CO2`, `Nc1c(C(=O)Nc2ccc3c(c2)OCCO3)nnn1Cc1ccccc1` is higher in inhibition: 2% for the first, 5.25% for the second.

First: CN(NS(=O)(=O)c1cccs1)c1ncc(C(F)(F)F)cc1Cl
Second: O=C(c1ccccn1)c1ncc(C(F)(F)F)cc1Cl
The inhibition of the first is lower: 1.24% for the first, 2.12% for the second.

Compared with `O=C(Nc1ccc(C2CC2(Cl)Cl)cc1)c1cccc([N+](=O)[O-])c1` (stereo unspecified), `CC(C)c1ccc(NC(=O)CCN2C(=O)c3ccc([N+](=O)[O-])cc3C2=O)cc1` is lower in inhibition: 1.49% for the first, -0.16% for the second.

Compared with `COC(=O)C1=C(C(=O)OC)C2C=C(C(C)C)C1C(=O)C2(C)O` (stereo unspecified), `COc1cccc(CNC(=O)[C@H]2CCCN2C(=O)[C@H]2CCCN2C(=O)c2cc(F)cc(F)c2)c1` is lower in inhibition: 3.33% for the first, 0.85% for the second.

Compared with `C/C(=N\Nc1ccc(Cl)nn1)c1ccccc1O`, `Cc1ccc2nc(-c3ccc(CN4CCC(n5cc(-c6ccccc6)[nH]c5=O)CC4)cc3)c(-c3ccccc3)nc2c1` is higher in inhibition: -5.1% for the first, 2.06% for the second.

For `NC1=NC(=O)C(Cc2cccc(Cl)c2Cl)S1` (stereo unspecified), the inhibition was 14.8% (active).
With `CC(=O)N(O)CCCCCNC(=O)CCC(=O)N(O)CCCCCNC(=O)CCC(=O)N(O)CCCCCNC(=O)CCC(=O)O` the inhibition was 11.2% (active).
In the case of `CC1=C(C/C=C(\C)CCCC(C)CCCC(C)CCCC(C)C)C(=O)c2ccccc2C1=O` (stereo unspecified), the inhibition is reported as 99.2% (active).
In the case of `CN(O)C(=S)c1ccccc1`, the inhibition is reported as 28.3% (active).
With `CCNC(=S)N(CCc1c(C)[nH]c2ccc(C)cc12)Cc1ccco1` the inhibition was 13.2% (active).
For `COc1cccc(/C=N/Nc2ncc(C(F)(F)F)cc2Cl)c1O`, the inhibition was 24.4% (active).
For `Cn1ccc(=Nc2ccc(NC(=O)c3ccc(N=c4ccn(C)c5ccc([N+](=O)[O-])cc45)cc3)cc2)cc1`, the inhibition was 70.7% (active).
In the case of `CCOc1ccc(Cn2nnc(C(=O)Nc3ccc(OC)cc3OC)c2N)cc1`, the inhibition is reported as 10.9% (active).
For `Oc1cccc(/C=N/Nc2ccc(Cl)nn2)c1O`, the inhibition was 13.1% (active).
